Here are results for 14 compounds from PubChem BioAssay.

Each structure is given as a SMILES string. The source made the active and inactive calls. Unless noted, no rule for the calls is given here.

Test [1] deals with Wnt5a (protein binding on small-molecule microarray). In words: small molecules binding Wnt5a protein – biophysical, small-molecule microarray, 635/667 nm fluorescence, primary screen (AID 1142).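 Also: fluorescence read at 667 nm with signal to noise per printed feature.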 Conditions: 635 nm fluorescence, higher = more signal.
Test [2] in a line: ATP-based viability of Huh7 replicon cells – cell-based, CellTiter-Glo luminescence, basal, 48 h, cytotoxicity control for HCV replication inhibitor project, primary screen (AID 1143).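 Also: Huh7 hepatoma cells carrying a hepatitis C replication reporter with no stimulus; test concentration not given here.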 Conditions: higher = more signal, called active from +8 up or from −8 down.
Test [3] can be described thus: Pseudomonas biofilm growth suppression – PAO1 strain, BacTiter-Glo luminescence, LB-PBS, primary screen (AID 1144). Conditions: P. aeruginosa PAO1 biofilm, 12 h, higher = more signal.
A short description of test [4]: basal CRE-LacZ reporter activity in PC12 – cell-based, unstimulated, primary screen (AID 1145). Conditions: no forskolin, luminescence, 4.5 h, higher = more signal, called active from +8 up or from −8 down.
Test [5] in a line: forskolin-driven CRE-LacZ activity in PC12 – cell-based, CRE-LacZ reporter, forskolin-stimulated, primary screen (AID 1146).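 Also: PC12 cells with 6xCRE LacZ reporter stimulated by forskolin 10 µM; beta-galactosidase reporter signal reflecting CREB driven transcription.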 Conditions: luminescence, 4.5 h, higher = more signal, called active from +8 up or from −8 down.
Test [6] concerns the target Streptavidin (Streptomyces avidinii) (UniProt P22629). Put plainly: compounds binding control protein streptavidin – biophysical, small-molecule microarray, 635/667 nm fluorescence, artefact control for SMM compound annotation, primary screen (AID 1147).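 Also: signal reflects streptavidin binding to arrayed compounds as a control protein.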 Conditions: higher = more signal.
Test [7] can be described thus: probe aInhba binding on compound microarray – biochemical, small-molecule microarray, 635/667 nm fluorescence, primary screen (AID 1148).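 Also: score merges 667nm spot fluorescence with signal-to-noise for antibody binding to printed compounds.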 Conditions: higher = more signal.
In test [8] the target is Torsin-1A (Homo sapiens) (UniProt O14656). Put plainly: TOR1A wild-type binding on microarray – cell lysate, small-molecule microarray, lysate, 635/667 nm, primary screen (AID 1149). Conditions: COS7 hTOR1A-WT lysate, 635 nm fluorescence, higher = more signal.
Sequence of Torsin-1A (Homo sapiens) (O14656 whole entry, looked up): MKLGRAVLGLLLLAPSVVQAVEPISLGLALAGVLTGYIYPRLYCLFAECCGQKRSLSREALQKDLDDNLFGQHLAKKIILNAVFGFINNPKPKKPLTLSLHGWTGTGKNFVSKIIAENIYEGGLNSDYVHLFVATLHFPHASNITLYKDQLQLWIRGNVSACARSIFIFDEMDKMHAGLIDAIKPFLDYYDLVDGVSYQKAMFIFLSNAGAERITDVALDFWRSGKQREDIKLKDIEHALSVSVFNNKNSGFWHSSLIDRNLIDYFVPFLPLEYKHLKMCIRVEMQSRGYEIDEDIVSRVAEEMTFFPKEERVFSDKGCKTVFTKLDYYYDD
The target is the same in test [9]. Put plainly: torsin A mutant lysate binding on microarrays – cell lysate, small-molecule microarray, COS7 lysate, 635/667 nm fluorescence, primary screen (AID 1150).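 Also: score pools 667 nm emission and signal to noise measuring lysate protein binding.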 Conditions: COS7 hTOR1A mutant lysate, 635 nm fluorescence, higher = more signal.
For test [10], the system named is Sonic hedgehog protein (Shh). In words: Sonic hedgehog microarray binding compounds – biochemical, small-molecule microarray, 635/667 nm fluorescence, primary screen (AID 1151).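 Also: Shh protein binding to compounds spotted on small-molecule microarray slides; score combines spot fluorescence intensity with signal-to-noise across triplicate slides.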 Conditions: 635 nm fluorescence, higher = more signal.

Sequence of Streptavidin (Streptomyces avidinii) (P22629 whole entry, looked up): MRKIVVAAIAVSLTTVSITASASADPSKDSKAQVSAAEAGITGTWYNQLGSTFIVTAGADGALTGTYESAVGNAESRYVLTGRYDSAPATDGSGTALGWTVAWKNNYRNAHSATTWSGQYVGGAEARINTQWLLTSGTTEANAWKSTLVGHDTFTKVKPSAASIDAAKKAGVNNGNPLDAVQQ

Take `CO[C@@H]1COC(=O)CC=C[C@@H](C)[C@H](OC)COC(=O)[C@@H](C)COC(=O)CC=C[C@H]1C`: the composite z-score in test [1] is -0.451; in test [6], 0.0524; in test [7], -0.266; with Torsin-1A (Homo sapiens) [8] it was 1.4; in the test with Torsin-1A (Homo sapiens) [9], 0.381; in test [10] it was 1.68. Further, the z-score in test [2] was -0.128 (inactive); in [3] it was 0.416 (inactive); in test [4], 0.518 (inactive); in [5], -0.14 (inactive).

In the case of `CC=CC1=C(CO)C(=O)[C@@H]2O[C@@H]2C1=O`, the composite z-score in test [1] is 0.189; in test [6], -0.842; in [7], -0.128; with Torsin-1A (Homo sapiens) [8] it was 0.0039; with Torsin-1A (Homo sapiens) [9] it was -0.579; in [10] it was 1.72. For the same compound, the z-score was -1.02 (inactive) in test [2], -0.36 (inactive) in [3], 0.0178 (inactive) in [4] and 3.64 (inactive) in test [5].

Take `C[C@@H](c1ccccc1)N1C(=O)[C@H]2[C@H]3[C@H](O)[C@H](O)CC(=NO[C@@H]4O[C@H](CO)[C@@H](O)[C@H](O)[C@H]4O)[C@H]3CC[C@H]2C1=O`: the composite z-score in test [1] is 0.189; in test [6], 0.152; in test [7] it was -0.142; with Torsin-1A (Homo sapiens) [8] it was 0.225; with Torsin-1A (Homo sapiens) [9] it was 0.249; in test [10] it was 0.457. Also, the z-score in [2] was 0.573 (inactive); in test [3], -0.104 (inactive); in [4] it was -0.294 (inactive); in [5], 0.845 (inactive).

Take `C=CC[C@@H]1C=C[C@H](ON=C[C@@H](C)[C@H](OCc2ccccc2)C(C)C)[C@@H](CO)O1`: the composite z-score was -0.2 in [1]; -1.32 in test [6]; -0.238 in test [7]; -0.617 with Torsin-1A (Homo sapiens) [8]; -0.396 in the test with Torsin-1A (Homo sapiens) [9]; -0.119 in test [10]. Also, the z-score in [2] is -1.39 (inactive); in test [3], 0.787 (inactive); in [4], 1.31 (inactive); in test [5], 0.3 (inactive).

As for `CC(C)CON=C1C[C@@H](O)[C@@H](O)[C@@H]2[C@@H]3C(=O)N(C4CCCCC4)C(=O)[C@@H]3CC[C@H]12`, the composite z-score in [1] was found to be 0.298; in test [6], 0.451; in test [7], 0.125; in the test with Torsin-1A (Homo sapiens) [8] it was 0.792; in the test with Torsin-1A (Homo sapiens) [9], 0.375; in test [10] it was 0.72. Moreover, the z-score is 0.0498 (inactive) in [2], -0.52 (inactive) in test [3], 1.7 (inactive) in [4] and -0.061 (inactive) in test [5].

As to `CC(C)C[C@H](NC(=O)CCC1CC(OC(=O)NCc2cccc3ccccc23)CC2(CCCC(COC(=O)NCc3ccccc3)O2)O1)C(=O)NCC(c1ccccc1)c1ccccc1` (stereo not given in full), the composite z-score in [1] is 0.451; in test [6] it was 0.396; in test [7], -0.0963; in the test with Torsin-1A (Homo sapiens) [8] it was 0.317; with Torsin-1A (Homo sapiens) [9] it was 0.0582; in test [10], 0.954. Moreover, the z-score in [2] was -0.363 (inactive); in [3] it was -0.434 (inactive); in test [4], -0.258 (inactive); in test [5] it was 0.728 (inactive).

Take `O=C1OCCC=C1C(O)CCc1ccccc1` (stereo not given): the composite z-score is 0.0626 in test [1]; 0.992 in test [6]; -0.0562 in test [7]; -0.0693 in the test with Torsin-1A (Homo sapiens) [8]; 0.0478 with Torsin-1A (Homo sapiens) [9]; 0.316 in test [10]. Further, the z-score in [2] was 0.104 (inactive); in test [3], 1.15 (inactive); in test [4] it was 0.196 (inactive); in [5], 0.571 (inactive).

With `COc1cccc([C@H]2Oc3ccc(OC)cc3C(=NO[C@@H]3O[C@H](COC(C)=O)[C@@H](OC(C)=O)[C@H](OC(C)=O)[C@H]3OC(C)=O)[C@@H]2O)c1`, the composite z-score was 0.186 in test [1]; -0.0198 in test [6]; -0.163 in [7]; 0.29 with Torsin-1A (Homo sapiens) [8]; 0.461 with Torsin-1A (Homo sapiens) [9]; 0.149 in test [10]. In addition, the z-score in test [2] was -0.202 (inactive); in test [3], 0.0537 (inactive); in test [4], 0.336 (inactive); in test [5], 0.38 (inactive).

Turning to `O=C1[C@H]2[C@H]3[C@H](O)[C@H](O)CC(=NOCc4ccccc4)[C@H]3CC[C@H]2C(=O)N1Cc1ccc2c(c1)OCO2`, the composite z-score in [1] is -0.0988; in [6] it was 0.484; in test [7] it was -0.15; in the test with Torsin-1A (Homo sapiens) [8], 0.0874; with Torsin-1A (Homo sapiens) [9], 0.172; in test [10] it was 0.394. For the same compound, the z-score in test [2] is -1.96 (inactive); in [3], 1.66 (inactive); in test [4], -0.203 (inactive); in test [5], -0.915 (inactive).

For the compound `CCOC(=O)NN=C1C[C@@H](O)[C@@H](O)[C@@H]2[C@@H]3C(=O)N(Cc4ccc5c(c4)OCO5)C(=O)[C@@H]3CC[C@H]12`, the composite z-score in [1] was -0.193; in test [6] it was -0.563; in test [7] it was -0.128; with Torsin-1A (Homo sapiens) [8], -0.566; with Torsin-1A (Homo sapiens) [9], -0.282; in test [10], 0.14. In addition, the z-score in test [2] is -0.136 (inactive); in test [3], 1.46 (inactive); in [4], -0.658 (inactive); in [5], 0.619 (inactive).

On to `CCOC(=O)[C@H](Cc1ccccc1)NC(=O)CCC1CC(OC(=O)NCCc2ccc(F)cc2)CC2(CCCC(COC(=O)NCCOC)O2)O1` (stereo not given in full), for which the composite z-score in [1] worked out at 1.58; in [6], 1.19; in test [7] it was 0.122; in the test with Torsin-1A (Homo sapiens) [8] it was 0.998; with Torsin-1A (Homo sapiens) [9] it was 0.753; in [10] it was 0.784. Besides, the z-score in test [2] was -0.326 (inactive); in test [3], -0.852 (inactive); in [4] it was 0.473 (inactive); in test [5], -0.728 (inactive).

`CC(C)(C)N1C(=O)[C@H]2[C@H]3[C@H](O)[C@H](O)CC(=O)[C@H]3CC[C@H]2C1=O`: the composite z-score in test [1] is -0.0509; in [6], -0.0955; in [7] it was -0.0405; with Torsin-1A (Homo sapiens) [8] it was 0.128; in the test with Torsin-1A (Homo sapiens) [9] it was 0.29; in [10], 0.696. The z-score was -1.06 (inactive) in [2], 0.925 (inactive) in [3], 0.62 (inactive) in [4] and 0.95 (inactive) in test [5].

With `Cc1cc2c(c(=O)o1)[C@@H](O)[C@H]1O[C@H]1C2=O`, the composite z-score in test [1] is 0.149; in test [6], 0.361; in test [7], 0.0073; with Torsin-1A (Homo sapiens) [8] it was 0.102; in the test with Torsin-1A (Homo sapiens) [9], 0.253; in [10] it was 1.1. For the same compound, the z-score was 0.773 (inactive) in test [2], 0.0297 (inactive) in test [3], -0.255 (inactive) in test [4] and 0.0917 (inactive) in test [5].

Regarding `O=C1[C@H]2[C@H]3[C@H](O)[C@H](O)CC(=NOC[C@@H](O)COCc4ccco4)[C@H]3CC[C@H]2C(=O)N1Cc1ccccc1`, the composite z-score is -0.0661 in test [1]; -0.68 in test [6]; -0.182 in test [7]; 0.246 with Torsin-1A (Homo sapiens) [8]; 0.462 in the test with Torsin-1A (Homo sapiens) [9]; 1.38 in test [10]. Besides, the z-score is -0.734 (inactive) in test [2], 0.448 (inactive) in test [3], -0.474 (inactive) in test [4] and 0.479 (inactive) in test [5].
